Assay [1] in a line: CCTE_Harrill_HTTr_Viability_MCF7: CCTE's 6-hour Cell Viability Assessment for the High-Throughput Transcriptomics (HTTr) Platform, in MCF-7 cells cultured in DMEM + 10% fetal bovine serum, Harrill Lab (AID 2284010). The essentials: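 Read-out is propidium iodide gain of signal by high-content imaging, reflecting membrane integrity loss. Measurements are taken 6 h after dosing, eight concentrations per chemical, with DMSO serving as baseline for bidirectional curve fitting.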

The nature of assay [2]: CCTE_Harrill_HTTr_Apoptosis_MCF7: CCTE's 6-hour Apoptosis Assessment for the High-Throughput Transcriptomics (HTTr) Platform, in MCF-7 cells cultured in DMEM + 10% fetal bovine serum, Harrill Lab (AID 2284011). The essentials:
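Apoptosis in MCF-7 cells grown in DMEM with 10% fetal bovine serum was scored after a six hour exposure by high content imaging of caspase-3/7 activation (CellEvent Caspase 3/7 Green), with DMSO serving as negative control and baseline.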

The nature of assay [3]: CCTE_Shafer_MEA_acute_spike_number: CCTE's Neural Acute Assay for Total Number of Spikes, Shafer Lab (AID 2284008).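 For AC50: curve fitted for decrease in spike count so AC50 reflects inhibitors.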 The essentials:
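Using an adaptive detector set to 8x rms noise, spikes were counted in 40-min windows before and after compound addition (0.03-40 uM) to rat cortical networks at 37 C; the well-level change from baseline was analysed relative to DMSO.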

Assay [4] is described as follows: CCTE_Shafer_MEA_acute_firing_rate_mean: CCTE's Neural Acute Assay for Mean Firing Rate, Shafer Lab (AID 2284009).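 Note: analyzed for loss of signal so actives lower firing rate relative to DMSO.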 The essentials:
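Spontaneous spiking of primary rat cortical networks, DIV 13/15, 37 C. Compound 0.03-40 uM, n ≥3 wells; 40 min baseline vs 40 min treated. Endpoint fitted in loss-of-signal direction against DMSO.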

The nature of assay [5]: CCTE_Shafer_MEA_acute_burst_number: CCTE's Neural Acute Assay for Single-Electrode Bursts, Shafer Lab (AID 2284013). Put shortly:
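Burst totals were derived with adaptive spike detection (8x rms threshold) on filtered signals from rat cortical cultures; change relative to pre-treatment baseline after 40-min compound exposure (0.03-40 uM) was fitted in the negative direction against DMSO.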

Assay [6] is described as follows: CCTE_Shafer_MEA_acute_burst_duration_mean: CCTE's Neural Acute Assay for Mean Burst Duration, Shafer Lab (AID 2284014).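 Note: hits are decreases in mean burst duration relative to DMSO controls.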 Put shortly: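 Acute exposure of mature rat cortical networks (DIV 13 or 15) grown on microelectrode arrays to 0.03-40 uM compound. Mean burst duration compared with the 40-min pre-dose baseline over a 40-min post-dose recording at 37 C.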
A short description of assay [7]: CCTE_Shafer_MEA_acute_per_burst_spike_number_mean: CCTE's Neural Acute Assay for Average Number of Spikes Per Burst, Shafer Lab (AID 2284015).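 Note: hits are decreases in mean spikes per burst versus baseline.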 The essentials: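 Rat primary cortical neurons on 48-well MEAs (DIV 13 or 15) were treated with 0.03-40 uM compound at 37 C. Mean spikes per burst over 40 min were recorded before and after exposure and expressed as percent change from baseline, relative to DMSO.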

Assay [8] can be described thus: CCTE_Shafer_MEA_acute_interburst_interval_mean: CCTE's Neural Acute Assay for Mean Interburst Interval, Shafer Lab (AID 2284016).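 Note: percent change of mean interburst interval versus each well's own pre-dose baseline; curves fitted for decrease in interburst interval relative to DMSO.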 Put shortly: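 Rat primary cortical neurons on 48-well MEAs at DIV 13 or 15 were exposed acutely to 0.03-40 uM. Spikes detected at 8x rms noise, 37 C. Mean interburst interval from 40 min recordings expressed as percent change from 40 min pre-treatment baseline.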

Assay [9] can be described thus: CCTE_Shafer_MEA_acute_burst_percentage_mean: CCTE's Neural Acute Assay for Percentage of Spikes in a Burst, Shafer Lab (AID 2284017).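 For AC50: curve fitted for loss of signal so potency reflects decreased burst percentage.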 Put shortly: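 Primary rat cortical neurons on 48-well MEA plates, treated on DIV 13 or 15 at 0.03-40 uM. Spikes detected at 8x rms noise at 37C; percent change from 40-min baseline to 40-min post-dose recording, fitted versus DMSO.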

Assay [10] is described as follows: CCTE_Shafer_MEA_acute_burst_percentage_std: CCTE's Neural Acute Assay for Standard Deviation of Burst Percentage, Shafer Lab (AID 2284018).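 Note: fitted in the negative direction so actives lower burst percentage SD.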 Put shortly:
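Primary rat cortical neurons on 16-electrode MEA wells were recorded 40 min at baseline (DIV 13 or 15), then 40 min after compound (0.03-40 uM), at 37 C. Well value is SD across electrodes of spikes-in-bursts/total spikes; endpoint is percent change, DMSO-referenced.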

Assay [11] is described as follows: CCTE_Shafer_MEA_acute_per_network_burst_spike_number_mean: CCTE's Neural Acute Assay for Average Number of Spikes in a Network Burst, Shafer Lab (AID 2284019).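 For AC50: curve fitted for loss of signal so actives reduce spikes per network burst.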 Put shortly: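 Acute exposure of rat primary cortical networks (DIV 13/15) on MEAs; adaptive spike detection at 8x rms noise, 37 C. Percent change in spikes per network burst after 40 min with compound (0.03-40 uM), negative direction vs DMSO.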

The nature of assay [12]: CCTE_Shafer_MEA_acute_per_network_burst_spike_number_std: CCTE's Neural Acute Assay for Standard Deviation of Number of Spikes in a Network Burst, Shafer Lab (AID 2284020).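 Note: fitted for decrease in spike-number SD versus DMSO so actives lower it.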 The essentials: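 Acute MEA exposure, rat cortical neurons, 0.03-40 uM. Per-well % change versus own baseline; DMSO as negative control.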
The nature of assay [13]: CCTE_Shafer_MEA_acute_per_network_burst_electrodes_number_mean: CCTE's Neural Acute Assay for Mean Number of Electrodes in a Network Burst, Shafer Lab (AID 2284021).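 Note: curves fitted for decreases only so hits reduce electrodes per burst.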 The essentials: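 Percent change from baseline in average electrode count per network burst, rat cortical cultures on 48-well MEAs; 40-min recordings each side of exposure, DIV 13 or 15; threshold 8x rms noise; DMSO as negative control.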

Assay [14] can be described thus: CCTE_Shafer_MEA_acute_cross_correlation_area: CCTE's Neural Acute Assay for Area of Cross Correlation, Shafer Lab (AID 2284024).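 Note: area under pooled inter-electrode spike cross-correlation near zero lag as percent change from own baseline; curves fitted for loss of cross-correlation area so actives lower synchrony.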 Put shortly: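 Extracellular recordings from cultured rat cortical neurons measure network synchrony as cross-correlation area; each well's post-compound value (0.03-40 uM, 40 min) is compared with its own 40 min baseline to give percent change.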

Assay [15] is described as follows: CCTE_Shafer_MEA_acute_cross_correlation_HWHM: CCTE's Neural Acute Assay for Cross Correlation at Half Width at Half Maximum, Shafer Lab (AID 2284026).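 For outcome: spontaneous network firing of rat primary cortical neurons on multiwell microelectrode arrays.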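 Note: percent change per well from pre-dose baseline in spike cross-correlogram half width; hits are a decrease in cross-correlogram half width relative to DMSO.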 The essentials: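 Percent change in cross-correlogram half width at half maximum, narrower meaning more synchrony, was derived per well from paired 40-min recordings before and during exposure to 0.03-40 uM compound in rat cortical cultures at 37 C.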

Assay [16] can be described thus: CCTE_Shafer_MEA_acute_synchrony_index: CCTE's Neural Acute Assay for Synchrony, Shafer Lab (AID 2284027).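 Note: network synchrony index of spontaneous spiking in primary rat cortical neurons on MEAs; fitted for loss of signal so actives lower synchrony relative to DMSO.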 The essentials: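 Plates equilibrated 20 min at 37 C, baseline recorded 40 min, compound (0.03-40 uM) added, then 40 min more recorded. Cells: primary rat cortical neurons, DIV 13 or 15. Per-well synchrony index change analysed in negative direction against DMSO.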

Assay [17] is described as follows: CCTE_Harrill_HTTr_CellCount_MCF7: CCTE's Cell Proliferation Assessment for the High-Throughput Transcriptomics (HTTr) Platform, Harrill Lab (AID 2284012; active = hit-call score of the fitted dose curve at least 0.9, where 1 is the maximum;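 note: cells exposed to compound for six hours; intended direction is loss of nuclei count meaning fewer cells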). The essentials: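 Cell count served as viability reporter: loss of Hoechst-stained nuclei, counted by high content imaging, marks decreased growth or survival. Exposure was 6 h in MCF-7 cells across eight concentrations, with DMSO as baseline.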

Experimental findings from PubChem BioAssay (EPA / NIEHS) are described below.

Results filed as inconclusive are left out. Active and inactive are the calls of the source. Rule for the calls, unless noted: active = hit-call score of the fitted dose curve at least 0.9, where 1 is the maximum; inactive = score below 0.9.

On to `O=C1C=CC(=O)O1`, for which the outcome in assay [1] and in assay [2] was inactive.

`CCO[Si](C)(OCC)OCC`: the molecule was called inactive in [3], in [4], in assay [5], in [6], in assay [7] and in assay [8]. The molecule was called inactive in assay [9], in [10], in assay [11], in assay [12], in assay [13] and in [14]. Also, the outcome in assay [15] and in [16] was inactive.

Turning to `CO[Si](OC)(OC)c1ccccc1`, the molecule was classed as inactive in assay [3], in assay [4], in [5], in [6], in [7] and in assay [8]. Further, the molecule was called inactive in [9], in [10], in [11], in [12], in assay [13] and in assay [14]. Further, the call in assay [15] and in assay [16] was inactive.

As for `O=C(c1ccc(O)cc1)c1ccc(O)cc1O`, the outcome in assay [3], in assay [4], in [5], in [6], in [7] and in assay [9] was inactive. The call in [10], in assay [11], in [12], in assay [13], in assay [14] and in assay [15] was inactive. The molecule was called inactive in [16]. For the same molecule, in [8], the AC50 was 15 µM (active).

`O=c1[nH]nc(-c2ccc([N+](=O)[O-])o2)o1`: the outcome in assay [1] and in [2] was inactive.

On to `CCCCC(CC)COC(=O)c1ccccc1O` (stereo not drawn), for which the call in assay [3], in assay [4], in assay [1], in [2], in [17] and in assay [5] was inactive. In addition, the result in [6], in [7], in assay [9], in assay [10], in [11] and in assay [12] was inactive. For the same molecule, the molecule was classed as inactive in assay [13], in assay [14], in assay [15] and in assay [16]. Moreover, the AC50 in assay [8] was 7.5 µM (active).

On to `O=C1CCCCCCCCCCC(=O)OCCO1`, for which the result in assay [1] and in assay [2] was inactive.

Regarding `O=C(O)c1ccccc1Nc1cccc(C(F)(F)F)c1`, the outcome in assay [1] and in [2] was inactive.

Turning to `Cc1cnc(NC(=O)C2=C(O)c3ccccc3S(=O)(=O)N2C)s1`, the outcome in [1] and in [2] was inactive.

For `CC(=O)OC(C)C`, the outcome in assay [1] and in [2] was inactive.

Turning to `Nc1ccc(N)c(Cl)c1`, the molecule was called inactive in [3], in assay [4], in assay [5], in assay [6], in [7] and in [8]. The molecule was classed as inactive in assay [9], in assay [11], in assay [12], in assay [13], in assay [14] and in assay [15]. In addition, the molecule was classed as inactive in [16].

Take `O=C1CCCN1CCO`: the result in assay [3], in [4], in assay [5], in [6], in assay [7] and in assay [8] was inactive. Besides, the outcome in assay [9], in [10], in [11], in [12], in assay [13] and in [14] was inactive. In addition, the outcome in assay [15] and in [16] was inactive.

As to `Cn1c([N+](=O)[O-])cnc1COC(N)=O`, the result in assay [1] and in assay [2] was inactive.

For `Nc1ncn([C@@H]2O[C@H](CO)[C@@H](O)[C@H]2O)c(=O)n1`, the AC50 in [3] was 0.00765 µM (active); in assay [4], 0.00763 µM (active); in assay [5] it was 0.0142 µM (active); in [7], 5 µM (active); in assay [8] it was 7.71 µM (active); in assay [9], 8.06 µM (active). The AC50 was 15 µM (active) in assay [10]; 0.992 µM (active) in assay [11]; 5 µM (active) in assay [13]; 0.00671 µM (active) in [14]; 7.72 µM (active) in [15]; 9.61 µM (active) in assay [16]. Besides, the outcome in [1], in [2], in assay [17], in assay [6] and in assay [12] was inactive.

With `COc1ccc(C(Cl)=C(c2ccc(OC)cc2)c2ccc(OC)cc2)cc1`, the outcome in [1] and in assay [2] was inactive.

`CN1C(=O)N(C)C(O)C1O` (stereo not drawn): the molecule was called inactive in assay [3], in [4], in assay [5], in assay [6], in [7] and in [8]. The molecule was classed as inactive in [9], in [10], in assay [11], in [12], in assay [13] and in assay [14]. Moreover, the outcome in assay [15] and in assay [16] was inactive.

With `[Cl][Nd]([Cl])[Cl]`, the result in [1] and in [2] was inactive.

For `Cc1ccccc1C`, the result in assay [1] and in assay [2] was inactive.

For `O=C1CCCC1`, the outcome in assay [1] and in assay [2] was inactive.

For the molecule `O=C(/C=C/C=C/c1ccc2c(c1)OCO2)N1CCCCC1`, the result in assay [1] and in [2] was inactive.

With `Cc1cccc(N(C)C(=S)Oc2ccc3ccccc3c2)c1`, the outcome in assay [1] and in [2] was inactive.

`C=C[Si](OC(C)=O)(OC(C)=O)OC(C)=O`: the outcome in [3], in assay [4], in assay [5], in assay [6], in assay [7] and in assay [8] was inactive. Moreover, the outcome in assay [9], in assay [10], in [11], in [12], in assay [13] and in assay [14] was inactive. The molecule was called inactive in [15] and in assay [16].

For the molecule `Cc1c(C)c([N+](=O)[O-])c(C(C)(C)C)c([N+](=O)[O-])c1C`, the outcome in assay [1] and in [2] was inactive.

`O=C(C(Cl)Cl)N1CCOC12CCCCC2`: the outcome in [1] and in assay [2] was inactive.

Consider `CCCCC(CC)COCC1CO1` (stereo not drawn), for which the outcome in [3], in assay [4], in [5], in assay [6], in assay [7] and in [8] was inactive. For the same molecule, the result in assay [9], in assay [10], in [11], in assay [12], in assay [13] and in [14] was inactive. For the same molecule, the call in [15] and in assay [16] was inactive.

For the molecule `Oc1ccc(Cl)cc1Cc1cc(Cl)ccc1O`, the outcome in assay [1] and in [2] was inactive.

With `CCOC(=O)c1ccccc1C(=C1C=C(Br)C(=O)C(Br)=C1)c1cc(Br)c(O)c(Br)c1`, the molecule was called inactive in [3], in [4], in assay [1], in assay [2], in [5] and in [6]. Moreover, the outcome in assay [7], in [8], in assay [9], in [10], in assay [11] and in [12] was inactive. The outcome in assay [13], in [14] and in assay [16] was inactive. Also, the AC50 in [15] was 11.8 µM (active).

On to `CCCNC(=O)NS(=O)(=O)c1ccc(Cl)cc1`, for which the outcome in assay [1] and in assay [2] was inactive.

For `O=c1[nH]c(=O)c2[nH]c(=O)[nH]c2[nH]1`, the outcome in assay [1], in [2] and in [17] was inactive.
